Reference: PubChem BioAssay (NCI)
Several values for one entry are separate records, joined by “and”; a condition that tells them apart may be missing. Identical values can stand only once. This is part of a sample that, as a whole, favours compounds with a hit. Of some 79,000 tested, about 15% had one in any assay. Rule as the data show it: active = growth inhibition above about 70%; inactive = the rest.

Assays:
[1] = NCI Yeast Anticancer Drug Screen. Data for the rad50 strain (AID 155);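 also: 0% = growth of vehicle-only cultures of the same strain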; details: S. cerevisiae rad50 strain growth inhibition; at 50.0 µM; stronger effect = higher value
Outline: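 Cells are treated with compound, grown, and their growth is then scored against vehicle-only cultures of the same repair-deficient yeast strain.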

[2] = NCI Yeast Anticancer Drug Screen. Data for the mec2-1 strain (AID 157); details: S. cerevisiae mec2-1 strain, at 50.0 µM, stronger effect = higher value
Outline: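 Yeast mec2-1 mutant treated with compound. Readout: growth inhibition vs vehicle controls.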

[3] = NCI Yeast Anticancer Drug Screen. Data for the sgs1 mgt1 strain (AID 161);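 also: 0% = growth of cultures given vehicle only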; details: S. cerevisiae sgs1 mgt1 strain, at 50.0 µM, stronger effect = higher value
Outline: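 Mutant yeast exposed to compound; growth scored against vehicle-only wells.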

[4] = NCI Yeast Anticancer Drug Screen. Data for the cln2 rad14 strain (AID 165);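 also: 0% = growth equal to vehicle treated cultures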; details: S. cerevisiae cln2 rad14 strain, at 50.0 µM, stronger effect = higher value
Outline: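 cln2 rad14 yeast strain; compound exposure; growth inhibition read vs vehicle controls.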

[5] = NCI Yeast Anticancer Drug Screen. Data for the bub3 strain (AID 167); details: S. cerevisiae bub3 mutant strain, at 50.0 µM, stronger effect = higher value
Outline: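 Part of a panel of yeast mutants defective in DNA damage repair or cell cycle regulation. Each strain is grown with compound, and inhibition is calculated relative to solvent-treated cultures.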

[6] = NCI Yeast Anticancer Drug Screen. Data for the mlh1 rad18 strain (AID 175); details: S. cerevisiae mlh1 rad18 strain growth inhibition; at 50.0 µM; stronger effect = higher value
Outline: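 Yeast w/ defined DNA-repair lesions; compound exposure; growth vs vehicle controls → % inhibition.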

Measured: growth inhibition

Cc1ccc(N)c(N)c1
inactive: [1] 18.6% and 6.85% | [2] -5% and -3.75% | [3] 9.3% and -3.35% | [4] 9.8% and 32.2% | [5] 7.75% and -7.95% | [6] 19% and 7.5%

CCCCC1CN1C(=N)OCC (stereo unspecified)
inactive: [1] 6.65% | [2] -0.6% | [3] 15.4% | [4] 59.1% | [5] 0.9% | [6] 29.1%

COc1cc(C2CNCc3cc(OC)c(O)cc32)ccc1O (stereo unspecified)
inactive: [1] 0.05% | [2] -7.1% | [3] -11.1% | [4] -17.8% | [5] -9.85% | [6] 1.2%

OCC[N+]12CN3CN(CN(C3)C1)C2
inactive: [1] 21.9% | [2] 6.3% | [3] 20.1% | [4] 16.9% | [5] 4.55% | [6] 15.7%

Cc1csc(CP(=O)(OC(C)C)OC(C)C)n1
inactive: [1] -22.6% | [2] -47% | [3] -21.6% | [4] -13.2% | [5] 3.35% | [6] -5.8%

NNC(=O)c1cc([N+](=O)[O-])c(O)c([N+](=O)[O-])c1
inactive: [1] -9.85% | [2] -14.8% | [3] 8.35% | [4] 7.4% | [5] 11.8% | [6] -5.55%

CCC/C=C/C=C/C(=O)OC1/C(=C/C(=O)OC)CC2CC(C(C)O)OC(=O)CC(O)CC3CC(OC(C)=O)C(C)(C)C(O)(CC4C/C(=C/C(=O)OC)CC(/C=C/C(C)(C)C1(O)O2)O4)O3 (stereo unspecified)
inactive: [1] 15.7% | [2] -5.2% | [3] -7.85% | [4] 21.3% | [5] 6.15% | [6] 23.1%

CCN1CC2(CO)CCC(OC)C34C5CC6C(OC)CC(O)(C5C6OC)C(O)(C(OC)C23)C14 (stereo unspecified)
inactive: [1] 1.95% | [2] -16.6% | [3] 2.7% | [4] 9% | [5] -12.6% | [6] 6.75%

CCOP(=O)(OCC)C(C#N)Cc1ccco1 (stereo unspecified)
inactive: [1] -19.2% | [2] -23.9% | [3] -14.1% | [4] -9.4% | [5] -4.1% | [6] 1.9%

C[CH2][Pb]([CH2]C)([CH2]C)[O]C(=O)c1ccccc1
inactive: [1] -0.3% | [2] 1.6% | [3] 10.2% | [4] -3.35% | [5] 1.35% | [6] 5.35%

COC(=O)Cc1ccccc1
inactive: [1] -4.4% | [2] 15.1% | [3] -31.8% | [4] 5.9% | [5] -50.5% | [6] -19.5%

O=C1CC(=O)N(C2CCC(C3CCCCC3)CC2)C(=O)N1 (stereo unspecified)
inactive: [1] 14.1% | [2] 4.85% | [3] 27.5% | [4] 1.35% | [5] 22.3% | [6] 5.75%

c1ccc(N2CCN(Cc3c[nH]c4ccccc34)CC2)cc1
inactive: [1] 7.9% | [2] 1.9% | [3] 7.55% | [4] -26.6% | [5] 0.85% | [6] -9.6%

O.[Co].[NH2-].[NH2-].[NH2-].[NH2-].[NH2-]
inactive: [1] 27.9% | [2] -27.1% | [3] 36.2% | [4] 12.8% | [5] 24.2% | [6] 33.4%

O=C(O)C(=O)O.[Ru].c1cnc2c(c1)ccc1cccnc12.c1cnc2c(c1)ccc1cccnc12
inactive: [1] 25.1% | [2] -10.9% | [3] 2.95% | [4] 5.45% | [5] -2.2% | [6] 5.25%

N.N.N.N.O=S(=O)([O-])[O-].[Co+3].[OH3+].[OH3+]
inactive: [1] 2.25% | [2] -0.6% | [3] -22.5% | [4] 26.1% | [5] -4.7% | [6] -0.15%

CC1(C)C2CC[C@@]1(C)C(=O)C2Br (stereo partly specified)
inactive: [1] 24.9% | [2] 25.6% | [3] -1.6% | [4] 7.55% | [5] 23.9% | [6] -8.7%

O=C(N/N=C/c1cc(Br)cc(Br)c1[O-])c1ccccc1O.O=C(N/N=C/c1cc(Br)cc(Br)c1[O-])c1ccccc1O.[Fe+2]
inactive: [1] 20.4% | [2] 21.7% | [3] 52% | [4] -34.8% | [5] 34.4% | [6] 43.8%

[Co].[NH2-].[NH2-].[NH2-].[NH2-].[NH2-].[NH2-]
inactive: [1] -5% and 8.1% | [2] -15.3% and 9.05% | [3] -5.4% and 6.25% | [4] -19.8% and 10.1% | [5] 2.3% and 23.4% | [6] -2.9% and -5.85%

COc1ccc(C(N)Cc2ccccc2)cc1 (stereo unspecified)
inactive: [1] 10.8% | [2] 3.15% | [3] 10.8% | [4] 9.85% | [5] 3.5% | [6] -2.35%

NCCN.NCCN.[Cl-].[O]=[Os+2]=[O]
inactive: [1] 0.8% and 3.45% | [2] -22% and 1% | [3] -6.15% and -20.8% | [4] -20.3% and 23.3% | [5] -40.6% and 0.3% | [6] -6.3% and -13.2%

CCC1=CC2CN3CCc4c([nH]c5ccccc45)C(C(=O)OC)(C2)C13 (stereo unspecified)
inactive: [1] 30.2% and -9.75% | [2] -26.9% and -17.9% | [3] -12.8% and -33.1% | [4] -19.3% and -6.65% | [5] -2.3% and -38.2% | [6] -17.6% and -19.2%

Cc1cc(-c2ccccc2)cc(C)[n+]1CC[n+]1c(C)cc(-c2ccccc2)cc1C
inactive: [1] -14.9% | [2] -10.7% | [3] -5.85% | [4] -47.7% | [5] 3.4% | [6] -19.4%

O.O.[NH-]C1(C(=O)O)CCCC1.[NH-]C1(C(=O)O)CCCC1.[Ni+2]
inactive: [1] -12% | [2] -15.9% | [3] -16.6% | [4] 19.4% | [5] -48.9% | [6] -17.4%

CC[C@H]1CN2CCc3c([nH]c4ccccc34)[C@@H]2C[C@@H]1/C(=C\OC)C(=O)OC
inactive: [1] 8.45% | [2] 3.8% | [3] 18.6% | [4] 9.35% | [5] 21.6% | [6] 0.65%

CC1=C[C@H]2[C@@]3(O)[C@H](C)C[C@]4(OC(=O)C(C)C)[C@H]([C@@H]3C=C(CO)C[C@]2(O)C1=O)C4(C)C
inactive: [1] 20.1% | [2] 14.3% | [3] 4.8% | [4] 3.9% | [5] 20.8% | [6] 10.8%
